# From the supplement of paper PMC11741263, “Chemoproteomic Profiling of C. albicans for Characterization of Anti-fungal Kinase Inhibitors” (bioRxiv, 2025)
# Compound: Cc1[nH]nc2ccc(-c3cc(OC[C@@H](N)Cc4ccccc4)cnc3-c3ccoc3)cc12
# Assay: MIB bead binding, log2 fold change vs DMSO (log2 ratio); higher = less competition (weaker engagement)
# Conditions: 0.1 µM
# Sequence of UniProt P16066 (P16066 whole entry, looked up): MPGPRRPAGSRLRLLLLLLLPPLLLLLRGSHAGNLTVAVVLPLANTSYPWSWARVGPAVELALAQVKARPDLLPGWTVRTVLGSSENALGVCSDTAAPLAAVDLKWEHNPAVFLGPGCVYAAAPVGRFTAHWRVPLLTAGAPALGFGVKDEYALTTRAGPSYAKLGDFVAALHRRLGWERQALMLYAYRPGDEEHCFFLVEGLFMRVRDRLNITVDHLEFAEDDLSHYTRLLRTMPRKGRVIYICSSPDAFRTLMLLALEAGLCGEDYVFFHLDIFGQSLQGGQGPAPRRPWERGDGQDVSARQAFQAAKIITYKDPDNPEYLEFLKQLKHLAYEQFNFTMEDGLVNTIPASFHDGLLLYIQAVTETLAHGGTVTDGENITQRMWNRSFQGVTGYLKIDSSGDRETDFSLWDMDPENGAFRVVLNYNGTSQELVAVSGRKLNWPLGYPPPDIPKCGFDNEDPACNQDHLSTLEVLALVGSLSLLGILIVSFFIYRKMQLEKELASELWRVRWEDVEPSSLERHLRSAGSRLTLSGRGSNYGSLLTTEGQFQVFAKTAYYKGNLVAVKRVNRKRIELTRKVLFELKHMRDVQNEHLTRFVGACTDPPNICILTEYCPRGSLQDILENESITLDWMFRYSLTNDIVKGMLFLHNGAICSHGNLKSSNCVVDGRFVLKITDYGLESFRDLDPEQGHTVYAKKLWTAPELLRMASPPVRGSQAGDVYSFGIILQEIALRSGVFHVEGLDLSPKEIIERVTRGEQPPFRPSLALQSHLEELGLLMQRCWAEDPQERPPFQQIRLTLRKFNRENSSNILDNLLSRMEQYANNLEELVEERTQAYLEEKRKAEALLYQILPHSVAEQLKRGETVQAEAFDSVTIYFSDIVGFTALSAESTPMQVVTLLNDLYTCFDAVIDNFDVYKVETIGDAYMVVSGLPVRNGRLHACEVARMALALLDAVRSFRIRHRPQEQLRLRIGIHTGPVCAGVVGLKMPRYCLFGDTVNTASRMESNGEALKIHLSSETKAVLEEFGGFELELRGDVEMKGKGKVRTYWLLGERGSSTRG
# Sequence of UniProt Q59W62 (Q59W62 whole entry): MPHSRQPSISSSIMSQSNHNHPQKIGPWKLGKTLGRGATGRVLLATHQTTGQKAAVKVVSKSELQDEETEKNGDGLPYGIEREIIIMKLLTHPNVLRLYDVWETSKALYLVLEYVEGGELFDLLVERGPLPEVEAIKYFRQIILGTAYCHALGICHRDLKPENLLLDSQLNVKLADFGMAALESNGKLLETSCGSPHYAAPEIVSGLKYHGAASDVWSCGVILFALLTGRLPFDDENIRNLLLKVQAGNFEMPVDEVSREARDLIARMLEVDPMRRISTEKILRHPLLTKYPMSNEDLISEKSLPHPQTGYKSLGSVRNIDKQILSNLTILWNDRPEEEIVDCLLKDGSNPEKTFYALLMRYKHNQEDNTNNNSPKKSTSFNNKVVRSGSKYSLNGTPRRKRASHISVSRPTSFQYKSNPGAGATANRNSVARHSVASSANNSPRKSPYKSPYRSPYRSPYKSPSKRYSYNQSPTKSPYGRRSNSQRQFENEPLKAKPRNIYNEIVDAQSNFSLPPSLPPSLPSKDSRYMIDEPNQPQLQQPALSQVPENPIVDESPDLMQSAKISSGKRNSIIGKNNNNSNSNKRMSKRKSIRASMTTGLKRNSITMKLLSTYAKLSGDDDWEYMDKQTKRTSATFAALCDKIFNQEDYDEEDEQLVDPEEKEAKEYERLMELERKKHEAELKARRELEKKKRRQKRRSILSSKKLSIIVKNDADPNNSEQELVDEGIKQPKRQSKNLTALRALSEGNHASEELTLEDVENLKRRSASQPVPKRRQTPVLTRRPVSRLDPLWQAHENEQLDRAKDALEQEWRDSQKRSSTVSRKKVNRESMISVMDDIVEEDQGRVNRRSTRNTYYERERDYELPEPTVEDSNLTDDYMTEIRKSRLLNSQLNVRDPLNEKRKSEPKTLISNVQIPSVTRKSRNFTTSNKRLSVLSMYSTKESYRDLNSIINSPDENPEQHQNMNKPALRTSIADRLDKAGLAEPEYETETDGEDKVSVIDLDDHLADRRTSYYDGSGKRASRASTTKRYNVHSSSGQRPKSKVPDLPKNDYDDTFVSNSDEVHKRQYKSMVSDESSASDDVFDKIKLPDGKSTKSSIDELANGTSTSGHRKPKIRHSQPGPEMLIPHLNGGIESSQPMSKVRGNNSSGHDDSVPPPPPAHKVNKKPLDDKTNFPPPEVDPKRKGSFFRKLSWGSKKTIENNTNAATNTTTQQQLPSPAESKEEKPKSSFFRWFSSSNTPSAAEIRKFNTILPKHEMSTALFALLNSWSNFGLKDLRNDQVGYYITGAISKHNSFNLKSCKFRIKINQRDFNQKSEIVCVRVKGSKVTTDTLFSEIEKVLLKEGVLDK
# Sequence of UniProt Q9HGY5 (Q9HGY5 whole entry): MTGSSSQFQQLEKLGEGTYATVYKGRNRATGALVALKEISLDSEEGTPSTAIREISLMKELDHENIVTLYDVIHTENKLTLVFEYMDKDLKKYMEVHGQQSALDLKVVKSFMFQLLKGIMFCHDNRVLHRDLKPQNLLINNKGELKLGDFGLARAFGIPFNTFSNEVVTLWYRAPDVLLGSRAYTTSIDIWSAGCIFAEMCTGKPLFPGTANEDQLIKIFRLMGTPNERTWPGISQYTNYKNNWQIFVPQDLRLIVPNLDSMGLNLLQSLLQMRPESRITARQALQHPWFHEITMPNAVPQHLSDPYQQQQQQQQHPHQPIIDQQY
# Sequence of UniProt Q5AG71 (Q5AG71 whole entry): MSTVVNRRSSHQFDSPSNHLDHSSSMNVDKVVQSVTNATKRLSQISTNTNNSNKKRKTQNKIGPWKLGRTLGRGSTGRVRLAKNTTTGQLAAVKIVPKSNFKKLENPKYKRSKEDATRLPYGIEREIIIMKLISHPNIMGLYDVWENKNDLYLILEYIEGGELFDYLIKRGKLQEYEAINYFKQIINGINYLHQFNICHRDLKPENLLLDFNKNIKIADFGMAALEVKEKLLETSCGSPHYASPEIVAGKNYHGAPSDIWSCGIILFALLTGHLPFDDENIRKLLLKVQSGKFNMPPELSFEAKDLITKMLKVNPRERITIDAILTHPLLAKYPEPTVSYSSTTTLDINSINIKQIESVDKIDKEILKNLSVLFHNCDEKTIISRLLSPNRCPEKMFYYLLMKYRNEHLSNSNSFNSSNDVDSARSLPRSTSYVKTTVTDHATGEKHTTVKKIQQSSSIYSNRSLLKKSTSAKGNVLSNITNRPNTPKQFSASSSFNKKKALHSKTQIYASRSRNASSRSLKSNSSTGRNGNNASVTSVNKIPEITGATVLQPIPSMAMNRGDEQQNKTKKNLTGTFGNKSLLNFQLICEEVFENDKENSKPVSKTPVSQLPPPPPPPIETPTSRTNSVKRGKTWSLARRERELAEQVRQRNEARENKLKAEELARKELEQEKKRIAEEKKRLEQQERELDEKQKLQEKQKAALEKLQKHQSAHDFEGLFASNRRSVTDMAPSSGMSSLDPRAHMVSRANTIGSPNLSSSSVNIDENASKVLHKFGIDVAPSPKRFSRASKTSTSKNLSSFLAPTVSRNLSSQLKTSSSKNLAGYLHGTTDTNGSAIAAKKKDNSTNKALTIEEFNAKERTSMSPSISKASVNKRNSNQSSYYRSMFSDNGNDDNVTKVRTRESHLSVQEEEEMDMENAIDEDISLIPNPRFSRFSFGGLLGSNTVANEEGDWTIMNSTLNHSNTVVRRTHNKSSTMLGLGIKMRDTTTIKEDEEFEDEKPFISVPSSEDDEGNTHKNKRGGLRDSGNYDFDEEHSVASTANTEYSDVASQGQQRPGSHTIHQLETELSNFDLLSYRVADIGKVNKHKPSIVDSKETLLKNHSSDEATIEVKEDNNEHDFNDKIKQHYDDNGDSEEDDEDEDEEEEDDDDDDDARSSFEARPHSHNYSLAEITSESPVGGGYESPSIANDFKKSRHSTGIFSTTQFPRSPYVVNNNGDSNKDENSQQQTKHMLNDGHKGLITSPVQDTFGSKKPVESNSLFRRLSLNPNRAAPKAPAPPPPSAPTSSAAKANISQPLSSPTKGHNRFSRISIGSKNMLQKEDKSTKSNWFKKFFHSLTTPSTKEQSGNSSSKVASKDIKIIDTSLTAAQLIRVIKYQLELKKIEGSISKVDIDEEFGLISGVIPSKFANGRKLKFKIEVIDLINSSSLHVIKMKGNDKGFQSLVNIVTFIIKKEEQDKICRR
# Sequence of UniProt Q9UW13 (Q9UW13 whole entry): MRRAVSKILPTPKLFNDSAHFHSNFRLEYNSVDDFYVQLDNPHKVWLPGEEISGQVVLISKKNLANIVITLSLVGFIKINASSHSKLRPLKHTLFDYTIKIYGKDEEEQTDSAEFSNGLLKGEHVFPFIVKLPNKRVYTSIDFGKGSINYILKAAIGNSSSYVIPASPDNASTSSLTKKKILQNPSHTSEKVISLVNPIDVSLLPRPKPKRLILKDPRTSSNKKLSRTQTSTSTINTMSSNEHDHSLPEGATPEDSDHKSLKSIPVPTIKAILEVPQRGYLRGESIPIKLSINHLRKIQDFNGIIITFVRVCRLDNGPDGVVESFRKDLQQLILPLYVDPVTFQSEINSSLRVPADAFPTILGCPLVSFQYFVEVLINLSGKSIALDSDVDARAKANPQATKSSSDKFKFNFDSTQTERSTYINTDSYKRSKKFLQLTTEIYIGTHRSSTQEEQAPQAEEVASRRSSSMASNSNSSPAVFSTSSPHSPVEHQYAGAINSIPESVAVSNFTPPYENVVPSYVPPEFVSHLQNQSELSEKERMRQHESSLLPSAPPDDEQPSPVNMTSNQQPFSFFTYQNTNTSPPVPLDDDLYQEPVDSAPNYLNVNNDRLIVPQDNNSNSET
row,Target,MIB bead binding (log2)
1,MCK1,-0.0754
2,NPR1 (UniProt P16066),0.0428
3,RTK1,0.0613
4,orf19.4144,-0.0982
5,FPK1,0.0443
6,RIM8 (UniProt Q9UW13),-0.206
7,POM1,-0.418
8,YAK1,-0.229
9,CMK1,0.142
10,RIO2 (UniProt Q9BVS4),-0.284
11,HSL1 (UniProt Q5AG71),0.351
12,orf19.6492,-0.282
13,HRK1,-0.0934
14,RCK2,-0.0134
15,CAK1 (UniProt P50613),-0.167
16,YCK2,-0.488
17,PHO85 (UniProt Q9HGY5),0.238
18,YPK1,-0.0854
19,HST7,0.106
20,AKL1,-0.106
21,PKH3,-0.246
22,Yck22,-0.049
23,SAK1,0.0968
24,ENV7,-0.351
25,GIN4 (UniProt Q59W62),-0.016
26,KIN3,0.0483
27,RIM11,-0.208
28,CBK1 (UniProt Q5AP53),0.0978

# Same assay, conditions: 1 µM
row,Target,MIB bead binding (log2)
1,MCK1,0.0618
2,NPR1 (UniProt P16066),-0.0888
3,RTK1,0.118
4,orf19.4144,-0.112
5,FPK1,-0.0445
6,RIM8 (UniProt Q9UW13),-0.122
7,POM1,-0.345
8,YAK1,-0.0276
9,CMK1,0.154
10,RIO2 (UniProt Q9BVS4),-0.263
11,HSL1 (UniProt Q5AG71),0.197
12,orf19.6492,-0.0346
13,HRK1,0.0301
14,RCK2,-0.109
15,CAK1 (UniProt P50613),0.067
16,YCK2,-1.75
17,PHO85 (UniProt Q9HGY5),0.232
18,YPK1,-0.539
19,HST7,-0.0777
20,AKL1,-1.01
21,PKH3,-0.128
22,Yck22,-0.35
23,SAK1,-0.223
24,ENV7,0.16
25,GIN4 (UniProt Q59W62),-0.162
26,KIN3,0.0107
27,RIM11,-0.891
28,CBK1 (UniProt Q5AP53),-0.0808

# Same assay, conditions: 10 µM
row,Target,MIB bead binding (log2)
1,MCK1,-1.02
2,NPR1 (UniProt P16066),-0.75
3,RTK1,-1.04
4,orf19.4144,-2.63
5,FPK1,-0.41
6,RIM8 (UniProt Q9UW13),-2.22
7,POM1,-2.53
8,YAK1,-2.8
9,CMK1,-0.566
10,RIO2 (UniProt Q9BVS4),-1.23
11,HSL1 (UniProt Q5AG71),-0.67
12,orf19.6492,-3.3
13,HRK1,-0.517
14,RCK2,-0.886
15,CAK1 (UniProt P50613),-2.18
16,YCK2,-3.65
17,PHO85 (UniProt Q9HGY5),-0.87
18,YPK1,-1.48
19,HST7,-1.68
20,AKL1,-5.4
21,PKH3,-0.466
22,Yck22,-2.01
23,SAK1,-0.482
24,ENV7,-1.89
25,GIN4 (UniProt Q59W62),-0.625
26,KIN3,-0.586
27,RIM11,-3.89
28,CBK1 (UniProt Q5AP53),-0.759
